# Assay outcomes as filed in PubChem BioAssay.
# This is a sample that favours compounds with a hit; in the whole collection about 1.4% have one here.
# Mtb MenB inh = Mtb MenB enzyme inhibition | hit rate 0.43% among 100,000 | inhibition, % (no concentration beside the values) | MenB enzyme assay, absorbance read-out | P9WNP5; in the data active = inhibition above about 21%, passing the limit was not always enough
# Polio RdRp inh = inhibitors of poliovirus RNA polymerase binding and polymerization; poliovirus polymerase elongation, fluorescence polarization; hits give low values; % elongation, % (compound at 16.7 µg/mL); hit rate 0.66% among 150,000; AID 588519; in the data active = % elongation below about 90%
# Target sequence (P03300 1749-2209 limits assumed): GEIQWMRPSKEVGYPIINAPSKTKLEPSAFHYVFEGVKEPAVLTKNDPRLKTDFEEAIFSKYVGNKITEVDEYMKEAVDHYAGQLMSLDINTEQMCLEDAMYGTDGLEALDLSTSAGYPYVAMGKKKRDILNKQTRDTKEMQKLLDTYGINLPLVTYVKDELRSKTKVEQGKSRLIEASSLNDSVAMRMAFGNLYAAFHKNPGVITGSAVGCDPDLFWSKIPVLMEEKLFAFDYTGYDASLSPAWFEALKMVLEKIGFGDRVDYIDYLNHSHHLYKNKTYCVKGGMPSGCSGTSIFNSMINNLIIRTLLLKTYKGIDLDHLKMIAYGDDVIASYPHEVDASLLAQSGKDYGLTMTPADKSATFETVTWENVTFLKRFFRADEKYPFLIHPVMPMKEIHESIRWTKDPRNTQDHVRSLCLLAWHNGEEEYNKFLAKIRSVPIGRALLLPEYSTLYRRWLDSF
# MbtI inh = MbtI salicylate synthase inhibition; P9WFX0; purified MbtI enzyme, fluorescence intensity read-out; inhibition, % (test concentration not listed); AID 493033; hit rate 0.89% among 100,000; in the data active = inhibition mostly above about 56%, no sharp cut-off; inactive = mostly below about 77%
# AID504770 = growth inhibitors of E. coli YBA685 in a screen for V. cholerae RctB (chromosome II replication) inhibitors; E. coli YBA685 rctB-dependent plasmid, OD600 growth, 3 h; hits give low values; z-score (no concentration beside the values); hit rate 0.27% among 130,000; AID 504770; in the data active = z-score below about -2, passing the limit was not always enough
# The depositor's hits bear a star; i = inactive; . = no result given; ! = not confirmed by another sample.
SMILES,Mtb MenB inh,Polio RdRp inh,MbtI inh,AID504770
Cc1ccc(NC(=O)CSc2nc(C)cc(C)c2C#N)cc1,40*,98,3,1
CCCCS(=O)(=O)Nc1nccs1,-15,99,-4,-0.6
COc1ccc(Cn2c(=O)[nH]c3cc(C(=O)N4CCN(c5cccc(Cl)c5)CC4)ccc3c2=O)cc1,.,101,.,.
CCN(Cc1ccc2c(c1)OCCO2)C(=S)NCc1ccco1,-31,97,89*,-0.3
Clc1ccc(Cl)c(-c2nn3c(Cn4nnc5ccccc54)nnc3s2)c1,-96,102,93*,1.4
CCn1c(=S)sc2nc(C)sc21,9,101,101*,-0.4
Cn1c2c(c(=O)n(C)c1=O)C(c1ccccc1)C(C#N)=C(N)O2 (stereo not drawn),-19,85*,.,-2.3
CC(=O)c1ccc(NC(=O)CSc2nnc(NC(=O)NC3CCCCC3)s2)cc1,.,109,.,.
N#CCCn1c(=S)[nH]c2ccccc21,-11,82*,99,-0.05
Cc1ccc(Cl)cc1N1CCN(C(=O)c2cnn(-c3ccc(Cl)cc3)c2C2CCNCC2)CC1,.,106,.,.
O=C1NN(c2ccccc2)C(=O)/C1=C/c1ccc(Br)cc1,79*,98,.,-0.3
CCCn1c(SCC(=O)N2CCCC2)nnc1C(C)C,-16,101,-13,-3.1*
COc1ccc(C(=O)CSC2=NCCc3ccccc32)cc1,6,77*,67*,-0.55
CCCOc1ccc(S(=O)(=O)n2cc(Br)c(=O)[nH]c2=O)cc1,.,.,82*,0.2
O=S(=O)(c1ccc2c(c1)OCCO2)N1c2cccc3cccc(c23)S1(=O)=O,-36,98,-7,-0.8
O=C(O)Cn1cc(C=C2C(=O)NC(=O)NC2=O)c2ccccc21,-249,111,.,-0.25
Ic1ccc(Nc2nc3nonc3nc2N/N=C\c2ccco2)cc1,29*,99,2,-0.15
COc1ccc(CNC(=O)c2cnc(OC)cc2C(F)(F)F)c(OC)c1,7,101,-26,-0.05
Oc1ccc(CN2CCN(c3ccccc3)CC2)c2cccnc12,-51,106,-2,2.3
CCOC(=O)C(Nc1cccc(F)c1)c1ccccc1 (stereo not drawn),.,.,-7,0.1
CN=Cc1cc(-c2ccccc2)n(C)c1S,-144,101,98*,1.4
CN(C)C(=S)NC(=O)c1ccccc1,-1,99,7,-0.05
O=C1N(Cc2ccccc2)C(c2ccccc2)C1(F)F (stereo not drawn),.,101,-1,0.75
N=C(N)SCP(=O)(c1ccccc1)c1ccccc1,49*,99,21,0.65
N#Cc1c(N2CCCC2)nc(N)c2c(N)nc(N3CCCC3)cc12,3,74*,-41,-0.45
SMILES,Mtb MenB inh,Polio RdRp inh,MbtI inh,AID504770
COC(=O)CC1CC(C)(C)NC(C)(C)C1,2,106,.,0.4
CCN(CC)C(=O)c1sc(NC(=S)N2CCN(Cc3cnn(CC)c3C)CC2)c(C(=O)OC)c1C,-18,103,1,-1.2
O=C(Nc1cc(C(F)(F)F)cc(C(F)(F)F)c1)C(=S)NCCNc1cccc2ccccc12,-8,71*,.,0.25
Cc1cc(C)c2c(N)c(C3=NC(C)(C)Cc4ccccc43)sc2n1,-12,107,.,-0.65
C/C(=C\C(=O)c1cccnc1)Nc1ccccc1O,60*,102,27,0.25
Cc1ccsc1C=Nc1ccc(OC(F)(F)F)cc1,.,102,-10,-0.3
CN1/C(=N\O)c2cccc3cccc1c23,-70,96,81*,0.25
O=C1N=c2ccccc2=C1c1sc(=O)[nH]c1O,-254,96,14,-0.45
CC(=O)Nc1ccc(OCC(O)Cn2ccnc2)cc1 (stereo not drawn),31*,103,0,2.4
O=C(NC(=S)c1ccccc1)C1CC1,-38,91,74*,-0.45
CCCN(CCC)c1c(Cl)c(Cl)nc(C(=O)O)c1Cl,-21,104,-18,1
N#Cc1cc(C(=O)c2ccccc2O)coc1=O,-13,106,-6,-2
O=C(O)CCCNc1ccccc1C(=O)O,.,.,.,0.85
CC(=O)O/N=C(\N)c1ncon1,17,98,-3,0.1
CCN(CC)P1(=S)c2c(C)nn(CCC#N)c2N=C(c2ccc(F)cc2)N1C (stereo not drawn),6,102,4,-0.05
Cc1cc(NC(=O)CN2CCCCC2)nc2c1c(=O)oc1ccccc12,-5,100,4,0
CC(=O)c1ccc(NC(=O)C2=CC(c3ccc(C)cc3)=NS(=O)(=O)N2C)cc1,.,8.0*,.,.
CC(C)(C)c1ccc(O)c(N)c1,-23,98,99*,-0.05
Cc1cnc2c(c1)N1CCC2CC1,39*,102,2,2.1
COc1cccc(/C=N/N2C(=O)CSC2=S)c1O,-37,85*,4,-0.45
O=C1C=CC(=O)N1c1ccc2ccccc2c1,3,98,100*,-1.7
N#CSCC(=O)c1cccs1,-22,85*,.,-3.7*
OC(c1ccc(Cl)cc1)C(O)c1nc2ccccc2[nH]1 (stereo not drawn),0,100,-6,-0.3
O=C(CSc1nnc(-c2cccs2)o1)Oc1ccccc1,.,94,.,.
CC(C)(C)c1ccc(C(=O)Nc2c(C(=O)c3ccc(F)cc3)oc3ccccc23)cc1,.,107,.,.
SMILES,Mtb MenB inh,Polio RdRp inh,MbtI inh,AID504770
CN(C)S(=O)(=O)c1ccc(C(=O)Oc2cc(=O)[nH]c3ccccc23)cc1,-42,89*,-152,0.2
CCCCC1CCC(CCCC(C)CCC(=O)O)CC1 (stereo not drawn),.,89*,.,.
Fc1ccc(C2=Nn3c(Cc4ccccc4)nnc3SC2)cc1,.,104,-12,-0.25
CN(C)C1(CNCc2cnn(-c3ccccc3)n2)CCCCC1,8,88*,-1,0
CCC(C)CCCCC(=O)NC(CCN)C(=O)NC(C(=O)NC(CCN)C(=O)NC1CCNC(=O)C(C(C)O)NC(=O)C(CCN)NC(=O)C(CCN)NC(=O)C(CC(C)C)NC(=O)C(Cc2ccccc2)NC(=O)C(CCN)NC1=O)C(C)O (stereo not drawn),-12,99,-13,-5.2*
CC(C)Cn1c(=O)c2sccc2n2c(CCCC(=O)NC3CCCCCC3)nnc12,-17,106,5,2.7
NC(=O)c1ccc[n+]([C@H]2O[C@@H](COP(=O)([O-])OP(=O)(O)OC[C@H]3O[C@@H](n4cnc5c(N)ncnc54)C(O)[C@H]3O)C(O)[C@H]2O)c1 (stereo partly drawn),-7,98,-1,.
Cc1nn(CCCC(=O)NCCc2ccccc2)c(=O)c2cc3sccc3n12,.,.,.,-1.6
CC1(C)C(C(=O)O)N2C(=O)CC2S1(=O)=O (stereo not drawn),-20,105,-5,-2.4*
COc1ccc(CNc2ccc3nc4ccc(C)cc4c(=O)n3n2)cc1,.,.,-16,-1.1
Oc1ccc(O)c(C2CC3CCC2C3)c1 (stereo not drawn),-30,99,102*,-0.4
Cc1cccc(CSc2nc3c(cnn3-c3ccc(Cl)cc3)c(=O)[nH]2)c1,.,.,.,-0.15
O=C(/C=c1/[nH]c(=O)/c(=C/c2cccc(C(F)(F)F)c2)s1)c1ccco1,-12,115,-4,0.45
O=C(CSc1ccccc1)N1c2ccccc2Sc2ccccc21,-14,83*,-5,0.4
FC(F)(F)c1ccc(=S)[nH]c1,-43,111,93*,-0.15
O=S(=O)(c1cccc(-c2nn3c(-c4ccncc4)nnc3s2)c1)N1CCCCC1,0,85*,91,0
Cc1ccc2c(c1)-c1onc(C(=O)NCCN3CCc4ccccc4C3)c1CO2,11,104,2,0.95
O=C1NC(=O)C(C(c2ccccc2)c2ccccc2)C(=O)N1,32*,99,1,1.1
O=C(CSc1nc2ccccc2nc1-c1ccccc1)NCCN1CCOCC1,-7,105,10,1.6
O=C(c1ccc2c(c1)N(Cc1ccc(Cl)cc1)C(=O)c1ccccc1S2=O)N1CCOCC1 (stereo not drawn),.,73*,.,.
COc1cccc(NC(=O)C2CC(=O)n3cnnc3S2)c1 (stereo not drawn),.,.,96*,-0.1
CC(C)(C)OC(=O)N1CCC[C@H]1C(=O)OCc1ccc(Cl)cc1Cl,-18,110,-2,-0.3
Cc1ccc(CNC(=O)C2CSC(c3cccs3)=N2)cc1 (stereo not drawn),.,.,-3,-0.8
CCNc1nc(NCC)n2c(SCC(=O)Nc3ccc(CC)cc3)nnc2n1,-68,104,87*,-0.55
